Assay outcomes as filed in PubChem BioAssay.
ERb SRC1 inh – ER-beta (human) coactivator binding inhibition; Q92731; 86,000 tested, 1.3% active; inhibition, % at 25.6 µM; TR-FRET ER-beta LBD / SRC1-Cy5 peptide binding; receptor agonist-loaded with 1 µM estradiol;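 active means compounds whose percent inhibition of the receptor-coactivator binding signal exceeds about 50% in the single-dose screen, limit read from the data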;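 further: 0% = receptor plus peptide wells without compound and 100% = peptide-only wells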
ERa SRC1 pot – ER-alpha (human) coactivator binding potentiation. TR-FRET ERalpha-LBD/SRC-Cy5 coactivator binding, 2 h; 100 = basal binding, no effect. coactivator binding (% of control), % at 25.6 µM. 86,000 tested, 1.3% active. AID 639; in the data active means activity above about 200%;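 further: binding measured in presence of low estradiol as agonist stimulus; 0% = peptide alone without receptor and 100% = receptor with peptide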
Smad3 inh – inhibitors of human Smad3 transcription factor binding; P84022; TR-FRET Smad3/Dy647-FoxH1 peptide binding, europium anti-His; inhibition, % at 25 µM; 88,000 tested, 0.29% active; AID 630;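 active means compounds that reduce the energy-transfer binding signal between the protein and its labelled peptide by more than half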;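 further: 0% = Smad3 plus labelled peptide maximal FRET and 100% = peptide-only background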
Candida biofilm – kills Candida albicans biofilms. inhibition, % at 6 µM. C. albicans biofilm + clotrimazole, Alamar Blue. 85,000 tested, 0.14% active. AID 834;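 active means inhibition above 20%; inactive means inhibition below 20%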;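 further: preformed 24 hr biofilms exposed to compound for 48 hr; 0% = biofilm without compound and 100% = blank killed by clotrimazole plus chlorhexidine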
ERa coact inh – blocks coactivator binding to human estrogen receptor alpha; TR-FRET ER-alpha LBD / SRC-1 peptide, estradiol-bound; P03372; 86,000 tested, 1.7% active; inhibition, % at 25.6 µM; in the data active means inhibition above about 50%;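 further: 0% = receptor plus peptide control and 100% = peptide only without receptor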
HePTP inh – human HePTP phosphatase inhibition; inhibition, % at 20 µM; recombinant HePTP phosphatase activity, OD absorbance; 110,000 tested, 0.64% active; in the data active means inhibition above about 50%;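 further: plate controls were vehicle for no effect and reference inhibitor for full effect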
Target sequence (P35236 whole entry, looked up): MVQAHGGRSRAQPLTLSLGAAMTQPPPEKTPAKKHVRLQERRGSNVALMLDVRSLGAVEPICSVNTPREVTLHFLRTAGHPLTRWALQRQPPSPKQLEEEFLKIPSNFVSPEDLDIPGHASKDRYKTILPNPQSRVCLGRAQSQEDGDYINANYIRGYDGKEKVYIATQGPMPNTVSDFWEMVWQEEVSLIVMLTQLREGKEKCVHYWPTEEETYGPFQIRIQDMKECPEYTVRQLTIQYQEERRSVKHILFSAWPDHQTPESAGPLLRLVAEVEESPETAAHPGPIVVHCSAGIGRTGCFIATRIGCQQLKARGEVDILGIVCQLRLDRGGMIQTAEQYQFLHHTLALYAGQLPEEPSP
* marks the source's active call; other numbers are inactive results; / = no result given; [ ] = dose if it differs, or a comment. Compounds with a hit are over-represented: about 2.9% of the library has one in this group of screens.

SMILES	ERb SRC1 inh	ERa SRC1 pot	Smad3 inh	Candida biofilm	ERa coact inh	HePTP inh
O=C1NC(=S)NC(=O)C1=Cc1ccc(O)cc1	/	/	/	/	/	8
C[C@H]1CCC[C@@H](O)CCC/C=C/c2cc(O)cc(O)c2C(=O)O1	7	466*	1	6	3	4
CCOc1ccccc1-n1c(O)c(C=NCc2ccc3c(c2)OCO3)c(=O)[nH]c1=O	-19	100	7	7	-26	7
Cc1cc(OC(C)C)c2c3c(c(=O)oc2c1)CCC3	/	/	/	/	/	-1
O=c1c2ccccc2[nH]c(=S)n1-c1ccc(Cl)cc1	/	/	/	/	/	-8
Cc1nc2c(=O)n(C)c(=O)nc-2n(C)n1	-8	108	80*	5	-8	/
O=c1[nH]c(=O)n(Cc2ccco2)c(O)c1C=NCc1cccs1	22	88	-4	6	9	4
O=C(COc1ccc2ccccc2c1)N1CCN(CCCc2ccccc2)CC1	/	/	/	/	/	-4
O=C(CF)NC(=C(Cl)Cl)P(=O)(c1ccccc1)c1ccccc1	/	/	/	/	/	103*
CCOc1ccc(N2C(=O)/C(=C/c3ccc(C)o3)C(=O)NC2=S)cc1	/	/	/	/	/	24
Cc1cccc(N2C(=O)NC(=O)C(=Cc3ccco3)C2=O)c1	/	/	/	/	/	16
Nc1ccccc1N=Cc1c(O)n(CCC2=CCCCC2)c(=O)[nH]c1=O	30	140	1	-2	57*	2
O=C(COc1ccc([N+](=O)[O-])cc1)Nc1ccc(Br)cc1C(=O)c1ccccc1	/	/	/	/	/	5
CC(Nc1ccc([N+](=O)[O-])c2cccnc12)c1ccc(Br)cc1 (stereo not given)	/	/	/	/	/	-4
COc1cc2c(cc1OC)[C@]13CCN4CC5=CCO[C@@H](CC(=O)O)[C@H]([C@H]5C[C@H]41)[C@@H]3N2	/	/	88*	/	/	/
O=c1[nH]c(=S)n(-c2ccccc2F)c(O)c1C=C1C=CC=N1	/	/	/	/	/	103*
O=c1[nH]c(=O)n(CCc2ccccc2)c(O)c1C=NCc1ccc2c(c1)OCO2	36	267*[fluorescence artefact?]	9	6	55*[fluorescence artefact?]	/
COC(=O)[C@@H]1c2cc3c(c(O)c2[C@@H](O)C[C@]1(C)O)C(=O)c1c(O)cc2c(c1C3=O)O[C@H]1O[C@]2(C)[C@@H](O)[C@H](N(C)C)[C@H]1O	/	/	27	/	/	/
N#Cc1c(/N=C/c2c(O)n(Cc3ccco3)c(=O)[nH]c2=O)sc2c1CCCC2	75*	86	23	11	45	4
CCn1ncc(/C=C2/CC3C4CC=C5CC(O)CCC5(C)C4CCC3(C)C2=O)c1C (stereo not given)	7	542*[fluorescence artefact?]	-421	4	-32	/
CN1C[C@@H](C(=O)N[C@@]2(C)O[C@@]3(O)[C@H]4CCCN4C(=O)[C@@H](Cc4ccccc4)N3C2=O)C=C2c3cccc4[nH]cc(c34)C[C@@H]21	/	/	20	/	/	/
Cc1ccc(S(=O)(=O)Cc2ccc(C(=O)N3CCC4(CC3)OCCO4)o2)cc1	56*	49	-3	6	51*	24
CCCCCCC(C)CCCC1C(=O)NC(=O)NC1=O (stereo not given)	/	/	/	/	/	-17
CC[C@@H](CO)NC(=O)[C@@H]1C=C2c3cccc4c3c(cn4C)C[C@H]2N(C)C1	51*[fluorescence artefact?]	43	7	1	27	5
O=[N+]([O-])/C=C/c1ccccc1OCc1ccc(Cl)cc1Cl	/	/	/	/	/	-6
SMILES	ERb SRC1 inh	ERa SRC1 pot	Smad3 inh	Candida biofilm	ERa coact inh	HePTP inh
CC1(C)CC(=O)C(C2(O)C(=O)NC(=O)NC2=O)=C(O)C1	-6	121	65*[fluorescence artefact?]	4	-8	11
Cc1ccc(NC(=O)C2C(C)(C)C2(C)C)cc1C	/	/	/	/	/	5
Nc1ccnn1C1CCNCC1	95*[fluorescence artefact?]	43	19	5	96*[fluorescence artefact?]	-8
Cc1ccc(-n2c(C)cc(/C=C3/C(=O)NC(=O)N(C)C3=O)c2C)cc1	/	/	/	/	/	-3
NC(=O)CSP(=O)(c1ccccc1)c1ccccc1	3	93	-2	-2	-10	6
CC1(C)CC(=N[N-]C(N)=[SH+])CC(C)(C)N1.CC1(C)CC(=N[N-]C(N)=[SH+])CC(C)(C)N1.[Ni]	/	/	68*	/	/	/
Cc1cc(/C=C2/C(=O)NC(=O)N(c3ccccc3)C2=O)c(C)n1-c1ccc(F)cc1	43	110	-6	3	52*	/
O=C(O)/C=C/c1ccc[c]([Sb](=[O])([OH])[OH])c1	/	/	90*	/	/	/
O=C1NC(=O)C(=Cc2cn(CCOc3ccc4c(c3)OCO4)c3ccccc23)C(=O)N1	60*[fluorescence artefact?]	131	8	-1	84*[fluorescence artefact?]	/
O=[N+]([O-])N=C1NCN(c2cccc([N+](=O)[O-])c2)CN1	/	/	/	/	/	4
C[C@]12CC[C@H](O[C@@H]3O[C@H](CO)[C@@H](O)[C@H](O)[C@H]3O)C[C@@H]1CC[C@@H]1[C@@H]2CC[C@]2(C)[C@@H](C3=CCOC3=O)CC[C@@]12O	/	/	56*	/	/	/
O=c1[nH]cnc2[nH]cc(CN3CCCCC3)c12	/	/	78*	/	/	/
O=[As](O)(O)c1ccc(Cc2ccc([As](=O)(O)O)cc2)cc1	/	/	79*	/	/	/
O=C(O)c1cccc([As]=[As]c2cccc(C(=O)O)c2)c1 (stereo not given)	/	/	55*	/	/	/
O=C1NC(=O)N(c2cccc(Br)c2)C(=O)/C1=C/c1ccco1	/	/	/	/	/	102*
c1ccc2c(c1)Sc1ccccc1N2C[C@H]1CN2CCC1CC2	/	/	77*	/	/	/
CCC1(C)CC(CCNCc2ccc(OC)c(OC)c2)(c2ccc(C)cc2)CCO1 (stereo not given)	/	/	/	/	/	9
O=C1NC(=S)NC(=O)C1=Cc1ccccc1OCc1ccccc1F	/	/	/	/	/	5
COc1ccc(OCC(=O)N2CCN(C)CC2)cc1	/	/	/	/	/	2
O=C(Cn1c[n+]([N-][N+](=O)[O-])cn1)Nc1ccc(NC(=O)Cn2c[n+]([N-][N+](=O)[O-])cn2)cc1	/	/	/	/	/	8
O=C1Nc2ccc(Br)cc2C1=Cc1nc2ccccc2c(=O)n1-c1ccc(O)cc1	/	/	/	/	/	-4
Cc1nn(C)c(C)c1/C=C1/CC2C3CC=C4CC(O)CCC4(C)C3CCC2(C)C1=O (stereo not given)	7	81	-11	-1	6	/
CCOc1ccc(N2C(=O)/C(=C/c3ccc(Br)o3)C(=O)NC2=S)cc1	/	/	/	/	/	101*
CO[C@@H]([CH2][Hg][n]1cnc2c1c(=O)n(C)c(=O)n2C)CN1C(=O)c2ccccc2S1(=O)=O	/	/	64*	/	/	/
COc1ccc(CN2CCN(C(C)C)CC2)c(OC)c1	/	/	/	/	/	1
SMILES	ERb SRC1 inh	ERa SRC1 pot	Smad3 inh	Candida biofilm	ERa coact inh	HePTP inh
COc1cc(OC)c(OC)cc1CN1CCN(C(C)C)CC1	/	/	/	/	/	-2
COc1cc2c(cc1OC)[C@]13CC[N@+]4(C)CC5=CCO[C@@H]6CC(=O)N2[C@@H]1[C@@H]6[C@@H]5C[C@]34O	/	/	93*	/	/	/
CN1C(=O)NC(=O)/C(=C/c2ccc(Br)o2)C1=O	/	/	/	/	/	76*
O=[N+]([O-])c1cccc(CNCCc2cccc(F)c2)c1	/	/	/	/	/	3
O=c1[nH]c(=O)n(CCC2=CCCCC2)c(O)c1C=Nc1cccc(F)c1	10	254*	15	5	20	/
O=C1NC(=O)C(=Cc2cccc(OCCOc3ccc([N+](=O)[O-])cc3)c2)C(=O)N1	/	/	/	/	/	5
CCC(CC)N1CCN(Cc2cccc(Cl)c2)CC1	/	/	/	/	/	15
COC(=O)c1c(C)ccc2c(O)c3c(cc12)C(=O)c1c2c(cc(O)c1C3=O)[C@@]1(C)O[C@@](C)(O2)[C@@H](O)[C@H](N(C)C)[C@H]1O	/	/	94*	/	/	/
